This passage reports binding signal results from publication PMC7862700, “An all-to-all approach to the identification of sequence-specific readers for epigenetic DNA modifications on cytosine”.

Assay in all cases: DAPPL (digital affinity profiling via proximity ligation, sequencing); 10 mM Tris-HCl pH 7.5, 50 mM NaCl, 1 mM DTT, 4% glycerol, room temperature, 30 min; GST-TFs on glutathione beads, 16-mer random dsDNA library, 0.1% formaldehyde crosslink after washing; high values mean tight binding
In one experiment the target is T1, FEV (Homo sapiens, UniProt Q99581 1-238).
T1 sequence: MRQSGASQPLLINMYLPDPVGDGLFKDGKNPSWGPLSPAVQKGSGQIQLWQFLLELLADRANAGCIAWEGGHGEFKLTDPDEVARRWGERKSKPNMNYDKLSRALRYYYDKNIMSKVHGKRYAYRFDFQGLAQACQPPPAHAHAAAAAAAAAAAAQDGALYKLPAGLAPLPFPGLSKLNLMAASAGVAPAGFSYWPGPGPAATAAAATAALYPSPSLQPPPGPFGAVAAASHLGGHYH
The following applies: protein: recombinant; tags: N-terminal GST; dsDNA, one strand shown. The method, boiled down:
(§1)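 After expression in yeast as GST fusions, human transcription factors were bound to glutathione beads, DNA-barcoded and mixed with a tag-only sample. The pools were incubated with 200 nmole of a 16-mer random double-stranded DNA library in Tris/NaCl/DTT/glycerol buffer (30 min, room temperature), washed and crosslinked with 0.1% formaldehyde. Proximity ligation with BsaI/T4 ligase ran for 1 h at 37 °C, before PCR amplification and sequencing on an Illumina NextSeq500. Binding signal is a hexamer's read frequency for a factor divided by its frequency for the tag-only sample.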

The next experiment deals with ETV5 (Homo sapiens, UniProt P41161 1-510). The note with it: protein: recombinant; tags: N-terminal GST; dsDNA, one strand shown. The method, boiled down:
as §1

A further experiment has as its target HSF1 (Homo sapiens, UniProt Q00613 1-529). The following applies: protein: recombinant; tags: N-terminal GST; chain copies: 3; dsDNA, one strand shown. The procedure, abridged: as §1
The target of another experiment is T2, SPIC (Homo sapiens, UniProt Q8N5J4 1-248).
T2 sequence: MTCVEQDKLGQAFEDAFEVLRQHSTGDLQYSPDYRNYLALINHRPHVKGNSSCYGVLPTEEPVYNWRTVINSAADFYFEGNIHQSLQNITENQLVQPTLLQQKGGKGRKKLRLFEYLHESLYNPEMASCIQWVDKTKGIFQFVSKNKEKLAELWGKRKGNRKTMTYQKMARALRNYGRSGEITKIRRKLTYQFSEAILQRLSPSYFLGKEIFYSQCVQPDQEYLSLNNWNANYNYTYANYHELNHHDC
The note with it: protein: recombinant; tags: N-terminal GST; dsDNA, one strand shown. The procedure, abridged: as §1

A further experiment addresses ELF4 (Homo sapiens, UniProt Q99607 1-663). The note with it: protein: recombinant; tags: N-terminal GST; dsDNA, one strand shown. The procedure, abridged: as §1
For the next experiment, the target named is T3, ELK4 (Homo sapiens, UniProt P28324-2 1-405).
T3 sequence: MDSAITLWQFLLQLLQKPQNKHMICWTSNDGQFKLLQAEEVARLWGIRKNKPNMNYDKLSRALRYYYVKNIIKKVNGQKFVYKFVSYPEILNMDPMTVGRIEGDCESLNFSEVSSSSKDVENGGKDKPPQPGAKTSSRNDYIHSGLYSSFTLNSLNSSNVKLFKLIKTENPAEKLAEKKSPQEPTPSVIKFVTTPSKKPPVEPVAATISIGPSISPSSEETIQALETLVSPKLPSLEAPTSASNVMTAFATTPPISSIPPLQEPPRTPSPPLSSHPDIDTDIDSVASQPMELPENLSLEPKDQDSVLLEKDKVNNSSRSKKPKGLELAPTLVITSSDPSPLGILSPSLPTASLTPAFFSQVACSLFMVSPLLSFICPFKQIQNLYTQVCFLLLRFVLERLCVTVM
The note with it: protein: recombinant; tags: N-terminal GST; dsDNA, one strand shown. The method, boiled down:
as §1

The next experiment addresses T4, ETV2 (Homo sapiens, UniProt O00321 1-342).
T4 sequence: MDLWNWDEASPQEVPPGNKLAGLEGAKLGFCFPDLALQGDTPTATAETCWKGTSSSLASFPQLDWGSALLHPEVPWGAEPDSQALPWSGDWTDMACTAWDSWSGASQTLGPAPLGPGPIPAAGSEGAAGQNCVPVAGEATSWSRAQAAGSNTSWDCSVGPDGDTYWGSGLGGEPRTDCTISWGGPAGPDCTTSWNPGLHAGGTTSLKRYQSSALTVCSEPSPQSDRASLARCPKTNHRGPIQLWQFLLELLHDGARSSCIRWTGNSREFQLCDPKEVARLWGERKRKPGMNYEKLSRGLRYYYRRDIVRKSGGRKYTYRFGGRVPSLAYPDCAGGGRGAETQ
The note with it: protein: recombinant; tags: N-terminal GST; dsDNA, one strand shown. The procedure, abridged: as §1

In the next experiment the target is T5, ELF3 (Homo sapiens, UniProt P78545 1-371).
T5 sequence: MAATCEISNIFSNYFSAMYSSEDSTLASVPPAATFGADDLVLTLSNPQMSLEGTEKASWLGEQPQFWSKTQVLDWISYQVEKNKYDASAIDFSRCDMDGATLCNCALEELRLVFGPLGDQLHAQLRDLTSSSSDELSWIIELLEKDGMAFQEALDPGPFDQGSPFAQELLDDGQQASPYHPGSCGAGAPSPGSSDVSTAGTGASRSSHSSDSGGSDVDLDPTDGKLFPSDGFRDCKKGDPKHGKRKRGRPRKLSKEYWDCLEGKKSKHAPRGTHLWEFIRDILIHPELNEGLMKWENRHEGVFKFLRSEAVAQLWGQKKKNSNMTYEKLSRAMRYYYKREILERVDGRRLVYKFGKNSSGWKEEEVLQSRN
The following applies: protein: recombinant; tags: N-terminal GST; dsDNA, one strand shown. The method, boiled down:
as §1

A further experiment addresses CRX (Homo sapiens, UniProt O43186 1-299). The note with it: protein: recombinant; tags: N-terminal GST; dsDNA, one strand shown. The method, boiled down:
as §1

The next experiment addresses ETV1 (Homo sapiens, UniProt P50549 1-477). The following applies: protein: recombinant; tags: N-terminal GST; dsDNA, one strand shown. The method, boiled down:
as §1

For the next experiment, the target named is T6, ERF (Homo sapiens, UniProt P50548 1-548).
T6 sequence: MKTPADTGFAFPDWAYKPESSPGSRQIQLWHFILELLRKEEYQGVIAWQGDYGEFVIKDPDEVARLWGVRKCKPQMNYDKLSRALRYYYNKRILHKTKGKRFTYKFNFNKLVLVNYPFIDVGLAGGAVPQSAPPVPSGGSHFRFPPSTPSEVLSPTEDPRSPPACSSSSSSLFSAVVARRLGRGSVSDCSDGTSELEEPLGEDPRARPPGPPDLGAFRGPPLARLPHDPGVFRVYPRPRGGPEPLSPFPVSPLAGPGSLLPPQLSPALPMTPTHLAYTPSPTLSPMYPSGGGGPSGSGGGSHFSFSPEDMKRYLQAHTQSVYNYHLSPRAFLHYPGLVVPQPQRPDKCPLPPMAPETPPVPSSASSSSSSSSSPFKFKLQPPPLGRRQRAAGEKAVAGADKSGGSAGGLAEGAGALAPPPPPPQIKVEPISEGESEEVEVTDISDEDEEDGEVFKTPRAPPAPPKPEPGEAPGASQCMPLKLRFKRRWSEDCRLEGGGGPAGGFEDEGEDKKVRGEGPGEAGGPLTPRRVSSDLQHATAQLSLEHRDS
The note with it: protein: recombinant; tags: N-terminal GST; dsDNA, one strand shown. The procedure, abridged: as §1

The next experiment addresses T7, ETV3L (Homo sapiens, UniProt Q6ZN32 1-361).
T7 sequence: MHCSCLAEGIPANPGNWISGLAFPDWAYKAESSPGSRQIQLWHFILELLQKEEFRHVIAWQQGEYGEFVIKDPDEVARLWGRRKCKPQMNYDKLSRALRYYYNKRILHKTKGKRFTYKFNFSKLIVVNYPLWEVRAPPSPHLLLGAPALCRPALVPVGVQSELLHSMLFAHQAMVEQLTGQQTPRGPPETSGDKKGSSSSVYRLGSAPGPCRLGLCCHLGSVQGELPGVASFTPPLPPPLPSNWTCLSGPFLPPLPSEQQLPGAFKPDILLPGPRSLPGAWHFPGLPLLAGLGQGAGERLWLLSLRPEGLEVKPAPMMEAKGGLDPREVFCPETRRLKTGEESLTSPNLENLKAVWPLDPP
The following applies: protein: recombinant; tags: N-terminal GST; dsDNA, one strand shown. The method, boiled down: as §1

The target of a further experiment is T8, ETS2 (Homo sapiens, UniProt P15036 1-469).
T8 sequence: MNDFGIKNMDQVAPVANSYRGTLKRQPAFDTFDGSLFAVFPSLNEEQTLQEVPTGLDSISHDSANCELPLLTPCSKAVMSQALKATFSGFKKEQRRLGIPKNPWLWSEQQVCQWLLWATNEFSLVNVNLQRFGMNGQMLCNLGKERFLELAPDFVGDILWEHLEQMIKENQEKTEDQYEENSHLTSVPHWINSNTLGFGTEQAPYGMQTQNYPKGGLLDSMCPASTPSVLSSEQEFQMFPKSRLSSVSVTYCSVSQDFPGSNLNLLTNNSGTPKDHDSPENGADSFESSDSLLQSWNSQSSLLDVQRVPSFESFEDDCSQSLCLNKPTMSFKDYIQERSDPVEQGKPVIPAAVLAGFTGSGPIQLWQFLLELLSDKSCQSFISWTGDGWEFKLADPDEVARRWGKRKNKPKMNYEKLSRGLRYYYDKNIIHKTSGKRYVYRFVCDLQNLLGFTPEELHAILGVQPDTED
The following applies: protein: recombinant; tags: N-terminal GST; dsDNA, one strand shown. The method, boiled down:
as §1

Another experiment deals with T9, SPDEF (Homo sapiens, UniProt O95238 1-335).
T9 sequence: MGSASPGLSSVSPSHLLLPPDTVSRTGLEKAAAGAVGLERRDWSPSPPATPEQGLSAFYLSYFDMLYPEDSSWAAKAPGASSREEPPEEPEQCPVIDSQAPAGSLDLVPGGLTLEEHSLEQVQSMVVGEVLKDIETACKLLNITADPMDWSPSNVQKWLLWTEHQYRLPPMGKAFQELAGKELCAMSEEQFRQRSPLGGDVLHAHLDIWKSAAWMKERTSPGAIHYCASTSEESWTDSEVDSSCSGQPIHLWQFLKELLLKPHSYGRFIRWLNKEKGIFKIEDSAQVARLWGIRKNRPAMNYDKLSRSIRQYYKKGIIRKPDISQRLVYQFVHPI
The following applies: protein: recombinant; tags: N-terminal GST; dsDNA, one strand shown. The method, boiled down: as §1

The target of a further experiment is T10, ETV7 (Homo sapiens, UniProt Q9Y603 1-341).
T10 sequence: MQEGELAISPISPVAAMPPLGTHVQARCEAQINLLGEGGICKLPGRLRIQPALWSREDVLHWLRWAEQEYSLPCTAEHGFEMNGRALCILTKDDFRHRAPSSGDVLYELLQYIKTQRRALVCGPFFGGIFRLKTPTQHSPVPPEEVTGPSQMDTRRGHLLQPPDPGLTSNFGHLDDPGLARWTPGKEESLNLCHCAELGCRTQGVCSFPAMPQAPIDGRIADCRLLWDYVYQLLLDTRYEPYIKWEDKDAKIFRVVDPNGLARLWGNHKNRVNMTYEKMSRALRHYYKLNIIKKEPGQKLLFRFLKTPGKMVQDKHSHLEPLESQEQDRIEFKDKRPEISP
The following applies: protein: recombinant; tags: N-terminal GST; dsDNA, one strand shown. The procedure, abridged:
as §1

Another experiment has as its target T11, ELF5 (Homo sapiens, UniProt Q9UKW6-2 1-255).
T11 sequence: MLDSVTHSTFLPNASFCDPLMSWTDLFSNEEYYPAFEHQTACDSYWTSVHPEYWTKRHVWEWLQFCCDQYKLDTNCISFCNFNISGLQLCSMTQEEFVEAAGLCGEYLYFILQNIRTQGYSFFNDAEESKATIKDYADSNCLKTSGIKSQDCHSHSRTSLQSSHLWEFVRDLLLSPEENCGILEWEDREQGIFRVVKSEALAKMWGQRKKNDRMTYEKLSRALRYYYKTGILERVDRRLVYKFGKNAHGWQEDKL
The following applies: protein: recombinant; tags: N-terminal GST; dsDNA, one strand shown. The procedure, abridged: as §1

In the next experiment the target is T12, ETV3 (Homo sapiens, UniProt P41162-2 1-143).
T12 sequence: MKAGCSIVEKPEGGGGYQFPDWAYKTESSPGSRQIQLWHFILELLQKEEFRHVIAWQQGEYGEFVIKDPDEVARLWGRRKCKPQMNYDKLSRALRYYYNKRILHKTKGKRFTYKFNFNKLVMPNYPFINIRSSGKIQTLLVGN
The note with it: protein: recombinant; tags: N-terminal GST; dsDNA, one strand shown. The procedure, abridged:
as §1

A further experiment has as its target ETV6 (Homo sapiens, UniProt P41212 1-452). The following applies: protein: recombinant; tags: N-terminal GST; dsDNA, one strand shown. The procedure, abridged: as §1

Sequence of ETV6 (P41212 whole entry): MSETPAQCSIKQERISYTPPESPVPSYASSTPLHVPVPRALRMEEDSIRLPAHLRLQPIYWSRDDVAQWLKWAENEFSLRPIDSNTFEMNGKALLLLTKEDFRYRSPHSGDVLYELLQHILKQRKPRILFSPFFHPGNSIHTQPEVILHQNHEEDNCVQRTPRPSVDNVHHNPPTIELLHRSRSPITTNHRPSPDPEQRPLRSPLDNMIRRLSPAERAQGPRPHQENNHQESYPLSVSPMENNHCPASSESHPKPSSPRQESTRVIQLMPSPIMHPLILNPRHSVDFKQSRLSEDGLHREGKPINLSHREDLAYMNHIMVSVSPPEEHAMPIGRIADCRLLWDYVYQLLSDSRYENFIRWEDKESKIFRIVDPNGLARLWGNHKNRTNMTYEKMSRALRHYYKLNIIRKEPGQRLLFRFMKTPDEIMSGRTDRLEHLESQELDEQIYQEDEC
Sequence of ELF4 (Q99607 whole entry): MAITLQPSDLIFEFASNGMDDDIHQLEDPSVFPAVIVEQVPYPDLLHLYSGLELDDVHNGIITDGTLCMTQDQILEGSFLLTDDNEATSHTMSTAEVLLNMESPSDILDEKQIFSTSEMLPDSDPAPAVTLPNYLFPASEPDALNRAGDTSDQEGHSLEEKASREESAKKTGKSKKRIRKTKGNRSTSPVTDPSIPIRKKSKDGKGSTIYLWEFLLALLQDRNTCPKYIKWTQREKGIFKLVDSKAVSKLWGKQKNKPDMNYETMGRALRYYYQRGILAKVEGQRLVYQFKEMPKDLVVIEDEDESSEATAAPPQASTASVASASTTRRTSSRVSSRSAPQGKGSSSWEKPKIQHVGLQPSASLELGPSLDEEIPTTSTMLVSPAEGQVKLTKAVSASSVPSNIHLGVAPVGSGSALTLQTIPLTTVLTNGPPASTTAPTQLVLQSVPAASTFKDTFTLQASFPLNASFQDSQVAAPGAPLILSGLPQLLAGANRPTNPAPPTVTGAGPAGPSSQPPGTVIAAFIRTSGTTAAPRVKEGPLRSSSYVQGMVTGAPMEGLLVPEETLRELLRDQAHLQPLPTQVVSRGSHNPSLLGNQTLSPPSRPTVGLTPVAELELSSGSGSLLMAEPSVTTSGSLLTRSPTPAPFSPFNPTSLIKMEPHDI
Sequence of ETV1 (P50549 whole entry): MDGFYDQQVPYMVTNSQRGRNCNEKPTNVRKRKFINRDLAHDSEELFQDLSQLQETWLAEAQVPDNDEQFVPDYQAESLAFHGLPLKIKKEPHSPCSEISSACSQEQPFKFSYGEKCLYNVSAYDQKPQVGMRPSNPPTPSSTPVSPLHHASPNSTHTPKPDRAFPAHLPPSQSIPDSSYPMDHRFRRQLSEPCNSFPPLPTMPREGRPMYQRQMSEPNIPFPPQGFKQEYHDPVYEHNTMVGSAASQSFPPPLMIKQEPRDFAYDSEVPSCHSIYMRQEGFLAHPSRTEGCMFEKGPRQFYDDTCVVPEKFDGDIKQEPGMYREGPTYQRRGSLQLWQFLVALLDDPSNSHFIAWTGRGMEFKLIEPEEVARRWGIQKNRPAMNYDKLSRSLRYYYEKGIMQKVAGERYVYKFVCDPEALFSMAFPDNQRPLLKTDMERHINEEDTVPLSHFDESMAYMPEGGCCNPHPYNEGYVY
Sequence of ETV5 (P41161 whole entry): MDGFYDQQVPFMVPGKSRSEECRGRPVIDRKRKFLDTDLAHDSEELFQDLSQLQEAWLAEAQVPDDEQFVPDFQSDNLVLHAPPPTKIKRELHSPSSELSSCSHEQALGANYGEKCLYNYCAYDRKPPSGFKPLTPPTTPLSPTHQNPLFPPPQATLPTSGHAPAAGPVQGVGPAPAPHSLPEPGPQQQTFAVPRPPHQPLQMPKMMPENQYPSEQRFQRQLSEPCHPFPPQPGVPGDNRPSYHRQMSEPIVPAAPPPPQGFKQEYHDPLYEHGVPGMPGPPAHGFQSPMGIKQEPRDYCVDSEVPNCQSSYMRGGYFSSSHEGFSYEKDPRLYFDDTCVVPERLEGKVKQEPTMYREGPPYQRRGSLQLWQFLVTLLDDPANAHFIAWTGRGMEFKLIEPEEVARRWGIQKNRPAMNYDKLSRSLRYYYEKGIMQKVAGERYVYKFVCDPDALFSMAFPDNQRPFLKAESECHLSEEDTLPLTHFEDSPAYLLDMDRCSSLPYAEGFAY
Sequence of HSF1 (Q00613 whole entry): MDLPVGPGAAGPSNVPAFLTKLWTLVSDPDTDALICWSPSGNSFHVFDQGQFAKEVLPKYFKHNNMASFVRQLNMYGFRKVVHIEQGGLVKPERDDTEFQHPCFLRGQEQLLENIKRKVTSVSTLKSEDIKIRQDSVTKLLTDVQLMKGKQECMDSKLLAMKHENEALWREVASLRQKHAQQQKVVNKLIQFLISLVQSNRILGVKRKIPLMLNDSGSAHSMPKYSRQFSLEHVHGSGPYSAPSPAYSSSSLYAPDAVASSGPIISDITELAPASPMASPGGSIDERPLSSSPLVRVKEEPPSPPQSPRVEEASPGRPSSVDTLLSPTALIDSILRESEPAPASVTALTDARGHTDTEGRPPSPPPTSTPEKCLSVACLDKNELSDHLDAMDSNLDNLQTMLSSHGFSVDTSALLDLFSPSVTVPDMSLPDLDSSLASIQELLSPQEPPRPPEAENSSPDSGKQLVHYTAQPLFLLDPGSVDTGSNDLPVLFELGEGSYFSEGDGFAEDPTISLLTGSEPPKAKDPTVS
Sequence of CRX (O43186 whole entry): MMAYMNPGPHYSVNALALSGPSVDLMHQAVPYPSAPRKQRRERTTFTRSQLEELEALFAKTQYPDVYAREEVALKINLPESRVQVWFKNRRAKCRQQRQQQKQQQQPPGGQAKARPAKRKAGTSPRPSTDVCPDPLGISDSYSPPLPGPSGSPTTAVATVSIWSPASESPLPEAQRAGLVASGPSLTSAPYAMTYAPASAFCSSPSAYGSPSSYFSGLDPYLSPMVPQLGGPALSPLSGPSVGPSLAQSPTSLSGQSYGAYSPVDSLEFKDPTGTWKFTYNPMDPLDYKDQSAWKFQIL

Take TTAACC: the binding signal with FEV was 1.29 fold enrichment (6-mer frequency, TF over GST control); with ETV5, 1.22 fold enrichment (6-mer frequency, TF over GST control); in the experiment with HSF1, 1.8 fold enrichment (6-mer frequency, TF over GST control); with SPIC, 1.26 fold enrichment (6-mer frequency, TF over GST control); in the experiment with ELF4, 1.32 fold enrichment (6-mer frequency, TF over GST control); with ELK4, 1.31 fold enrichment (6-mer frequency, TF over GST control). Besides, the binding signal with ETV2 is 1.36 fold enrichment (6-mer frequency, TF over GST control); with ELF3, 1.27 fold enrichment (6-mer frequency, TF over GST control); with CRX, 2.67 fold enrichment (6-mer frequency, TF over GST control); in the experiment with ETV1 it was 1.28 fold enrichment (6-mer frequency, TF over GST control); with ERF, 1.23 fold enrichment (6-mer frequency, TF over GST control); in the experiment with ETV3L, 1.32 fold enrichment (6-mer frequency, TF over GST control). The binding signal in the experiment with ETS2 is 1.29 fold enrichment (6-mer frequency, TF over GST control); in the experiment with SPDEF, 1.35 fold enrichment (6-mer frequency, TF over GST control); with ETV7, 1.23 fold enrichment (6-mer frequency, TF over GST control); with ELF5, 1.28 fold enrichment (6-mer frequency, TF over GST control); with ETV3, 1.38 fold enrichment (6-mer frequency, TF over GST control); with ETV6, 1.32 fold enrichment (6-mer frequency, TF over GST control).
